PubChem BioAssay (NCI)
This is part of a sample that, as a whole, favours compounds with a hit. Of some 83,000 tested, about 20% had one in any assay.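 Single-dose data. Exposure time 48 hours. Values below 10 considered active.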 Values without a mark were called inactive. Active and inactive are the calls of the source.

Tested on: KM12 colon
Experiment: NCI-60 one-dose screen, 48 h (100 = growth as untreated, 0 = no growth, -100 = all killed)
Settings: 10 µM unless noted

**Q.** How did the growth turn out when `N#CC1C(C#N)C(C(=O)c2ccc(Br)cc2)N2c3ccccc3C=CC12` (stereo not given) was run?
**A.** Its growth is 22.3%.

**Q.** For `CC(Sc1nc2sc3c(c2c(=O)n1-c1ccc(Cl)cc1)CCCC3)C(=O)Nc1nc(-c2ccc(Br)cc2)cs1` (stereo not given), which growth is on record?
**A.** The growth was 104%.

**Q.** With `COc1cc2c(cc1OC)C(=O)/C(=C/c1cc(C)c(O)c(C)c1)S2` as the molecule, how does the growth read?
**A.** Its growth is 26.2%.

**Q.** Which growth does the source give for `O=C1/C=C/[C@@H](O)[C@@H]2C[C@@H](O)C[C@H]2/C=C/CCC[C@H](CCc2cccc3ccccc23)O1` here?
**A.** Its growth is -37.9% (active).

**Q.** How did the growth turn out when `COc1ccc(C/C(=C(\C)c2ccc(OCCN3CCCC3)cc2)c2ccc(OCCN3CCCC3)cc2)cc1` was run?
**A.** The growth was 47.9%.

**Q.** `CC1=CCC(OC(=O)C(C)(O)CCC(O)(C(=O)OC2(C)C=CC(O)(C(C)C)CC2)C(C)C)(C(C)C)CC1` (stereo not given) was tested. Which growth did it give?
**A.** Its growth is 108%.

**Q.** For `CC(C)c1ccc(Nc2ccc3c(OCCCN4CCN(C)CC4)cccc3n2)cc1`, which growth is on record?
**A.** Its growth is 39.3%.

**Q.** Which growth does the source give for `CCCOc1ccc(/C=N/Nc2cc(C)nc3ccc(Cl)cc23)cc1` here?
**A.** Its growth is 16.5%.

**Q.** How did the growth turn out when `CC(Oc1ccc(C(=O)O)cc1C(F)(F)F)c1ccc(Oc2ccccc2)cn1` (stereo not given) was run?
**A.** The growth was 92.2%.

**Q.** Which growth does the source give for `COc1ccc(NC(=O)c2cc(NCc3cc(O)ccc3O)ccc2O)cc1` here?
**A.** The growth was 88.3%.

**Q.** `ClC1=C(Br)C(Br)(Br)C(=C(Br)Br)C1(Br)Br` was tested. Which growth did it give?
**A.** Its growth is 101%.

**Q.** With `COc1cccc(-c2nc3occn3c2-c2ccnc(NCCCNS(=O)(=O)c3ccc(C(F)(F)F)cc3)n2)c1` as the molecule, how does the growth read?
**A.** Its growth is 91.5%.

**Q.** Which growth does the source give for `Cn1nc(CC#N)c2c(=N)n(N)cnc21` here?
**A.** The growth was 102%.

**Q.** `N#C/C(=C\c1ccc(C(F)(F)F)cc1)c1cc2ccccc2[nH]1` was tested. Which growth did it give?
**A.** The growth was 97.7%.

**Q.** `CCCCCCCCOc1ccc(/C=N/Nc2cc(C)nc3ccc(Br)cc23)cc1` was tested. Which growth did it give?
**A.** Its growth is 57%.

**Q.** For `CC(=O)N1N=C(c2ccc(-n3ccc(C(F)(F)F)n3)c(F)c2)CC1c1ccc[nH]1` (stereo not given), which growth is on record?
**A.** Its growth is 101%.

**Q.** How did the growth turn out when `COc1cc(-c2csc(NC(=O)c3cc(F)cc(C(F)(F)F)c3)n2)cc(OC)c1OC` was run?
**A.** Its growth is 26.6%.

**Q.** How did the growth turn out when `COc1cc(/C=C/C(=O)c2nc3cc(F)ccc3nc2C)cc(OC)c1OC` was run?
**A.** Its growth is 36.2%.

**Q.** Which growth does the source give for `N#Cc1cc(-c2nc3ccccc3s2)c(=O)n(NS(=O)(=O)c2ccccc2)c1N` here?
**A.** The growth was 103%.

**Q.** Which growth does the source give for `CC(C)N1C(=O)S/C(=C2/SC(=O)N(C(C)C)C2=O)C1=O` here?
**A.** The growth was 99.9%.

**Q.** How did the growth turn out when `O=C(/C=C/c1ccc[nH]1)c1ccc(-n2ccc(C(F)(F)F)n2)c(F)c1` was run?
**A.** Its growth is 29.6%.

**Q.** For `Nc1c(C(=O)Nc2cccc3cnccc23)sc2nc3c(cc12)C(=O)CCC3`, which growth is on record?
**A.** The growth was 71.5%.

**Q.** `COc1ccc(Cc2cnc(NC(=O)c3ccc4c(c3)OCCO4)s2)cc1` was tested. Which growth did it give?
**A.** The growth was 10.3%.

**Q.** `Cc1ccc(NC(=O)c2cc(-c3nc4ccccc4s3)c(=O)n(NS(=O)(=O)c3ccc(Cl)cc3)c2N)cc1` was tested. Which growth did it give?
**A.** Its growth is 98.8%.

**Q.** With `COc1cc(-c2n/c(=C\c3c(O)[nH]c4ccc(Cl)cc34)cc3c2=Nc2ccccc2-3)ccc1F` as the molecule, how does the growth read?
**A.** The growth was 4.87% (active).
